Paper PMC4552634, “A New Set of Chemical Starting Points with Plasmodium falciparum Transmission-Blocking Potential for Antimalarial Drug Discovery” (PLoS ONE, 2015)
The whole screen tested about 13,000 compounds, of which about 3,200 (25%) showed an effect of 50% or more. The list shows a part of the results.

tested on: P. falciparum stage V gametocytes; design: BacTiter-Glo ATP luminescence viability of purified stage V gametocytes in 384-well plates, per cent inhibition versus DMSO; details: 48 h, 5 µM; inhibitor

| Compound | % Inhibition |
| --- | --- |
| CCN1CC=C(c2c[nH]c3ccccc23)CC1 [TCMDC-124447] | -15.41% |
| O=C(Nc1cccc(F)c1)N(Cc1ccc(-c2cccc(CN3CCNCC3)c2)cc1)C1CCN(Cc2ccccc2)CC1 [TCMDC-139638] | 105.9% |
| Cl.OCCNc1nc(Nc2cccc(O)c2)nc2ccccc12 [TCMDC-123747] | -37.65% |
| COc1ccc2nc3cc(Cl)ccc3c(NCCCCCCNc3c4ccc(Cl)cc4nc4ccc(OC)cc34)c2c1 [TCMDC-137503] | 106.2% |
| O=C1NC(C(=O)Nc2ccccc2)C(c2ccccc2)S1 (stereo not drawn) [TCMDC-131740] | 2.02% |
| CCN1CCC(N(Cc2ccc(-c3ccc(C(F)(F)F)cc3)cc2)C(=O)Cn2c(CCc3cccc(F)c3F)cc(=O)c3ccccc32)C1 (stereo not drawn) [TCMDC-141300] | 90.33% |
| CC(C)(C)c1nn(-c2ccc(Cl)cc2)c2[nH]c(=O)c(CNCc3ccc4c(c3)OCO4)cc12 [TCMDC-136662] | 74.56% |
| CC(=O)Nc1ccc(-c2nc3ccc(-c4nc5ccc(NC(C)=O)cc5[nH]4)cc3[nH]2)cc1 [TCMDC-125761] | 0.4612% |
| O=S(=O)(Nc1cccc(CCN2CCC(N3CCCCC3)CC2)c1)c1ccc(Oc2ccccc2)nc1 [TCMDC-134073] | 14.52% |
| COc1cc2nc(N3CCC(CNC(=O)c4ccc(-c5ccc(C(F)(F)F)cc5)cc4)CC3)nc(N)c2cc1OC [TCMDC-138716] | 114.6% |
| CC(C)Nc1nc(NCCc2cnc[nH]2)nc(NCc2cccc3ccccc23)n1 [TCMDC-139736] | 1.941% |
| Cc1cc(OCCCN2CCC(NS(=O)(=O)c3cc(Br)c(Cl)s3)CC2)c2ccccc2n1 [TCMDC-136280] | -17.93% |
| CS(=O)(=O)c1ccc(CCNCc2ccc(-c3ccc(CN(C(=O)C4CC(=O)c5ccccc54)C4CCN(Cc5ccccc5)CC4)cc3)nc2)cc1 (stereo not drawn) [TCMDC-141605] | 41.88% |
| CC(CON1C(N)=NC(N)=NC1(C)C)Cc1ccc(Cl)cc1Cl (stereo not drawn) [TCMDC-131712] | 20.42% |
| CCOC(=O)N1CCN(CCCNc2c3ccccc3nc3ccccc23)CC1.Cl [TCMDC-137544] | 15.5% |
| CS(=O)(=O)CCNCc1ccc(-c2ccc3ncnc(Nc4ccc(OCc5ccccc5)c(Cl)c4)c3c2)o1 [TCMDC-138467] | 19.81% |
| CCCCCC(C)N=C(Nc1ccc(C#N)cc1O)Nc1cccc(Cl)c1Cl (stereo not drawn) [TCMDC-140222] | -21.37% |
| CC(C(=O)N1CCCC1)N1CCN(S(=O)(=O)c2ccc(C(C)(C)C)cc2)CC1 (stereo not drawn) [TCMDC-125011] | 54.13% |
| Cc1ccc2nc(-c3ccccc3)cc(NN=Cc3cccnc3)c2c1 [TCMDC-142053] | -1.228% |
| N=C(N)NN=CC(=O)Nc1ccc(C(F)(F)F)cc1 [TCMDC-137560] | 10.99% |
| COc1ccc2[nH]cc(C3CCN(Cc4ccc(NC(=O)c5ccc(-c6ccccc6)cc5)cc4)CC3)c2c1 [TCMDC-139069] | 7.748% |
| O=[N+]([O-])c1ccc2ncnc(Nc3ccc(F)c(Cl)c3)c2c1 [TCMDC-123784] | 0.775% |
| COc1cccc2cc(C(=O)N[C@@H](CC(C)C)C(=O)N[C@H](C=NN3CCCC3=O)Cc3ccccc3)oc12 [TCMDC-136091] | 20.05% |

| Compound | % Inhibition |
| --- | --- |
| CCCOc1ccc(-c2nonc2NC(=O)c2ccccc2OC)cc1OCCC [TCMDC-124766] | 53.56% |
| O=C(c1ccc(Br)o1)N1N=C(c2cccs2)CC1c1ccc(Br)cc1 (stereo not drawn) [TCMDC-125623] | 10.04% |
| O=C(Nc1ccccc1)OCCOc1ccc(CC2SC(=O)NC2=O)cc1 (stereo not drawn) [TCMDC-131642] | 13.3% |
| Cc1cc(-c2cccc3c(NC(=O)N4CCc5cc6nccc(N7CCN8CCC[C@H]8C7)c6cc54)cccc23)cc(C)n1 [TCMDC-139794] | -14.58% |
| O=C(Nc1ccc2ccccc2c1)N(CCCn1ccnc1)Cc1csc(-c2ccc(CNCc3ccccc3)cc2)n1 [TCMDC-141798] | 15.32% |
| Oc1cc(-c2nc(C3(CNCc4ccc(Cl)cc4)CCCCC3)[nH]c2-c2ccncc2)ccc1Cl [TCMDC-141155] | -6.27% |
| CCc1c(CCNCCCCCCNC(C)Cc2ccc3c(c2CC)OCO3)ccc(OC)c1OC (stereo not drawn) [TCMDC-132052] | 111% |
| O=C(/C=C/c1ccc2ccccc2c1)NCCCCCN1CCC(c2c[nH]c3ccccc23)CC1 [TCMDC-139206] | 99.19% |
| CCCCN(CCCC)CCNC(=O)c1ccc(-c2nc3ccc(Cl)cc3[nH]2)c(OCC)c1 [TCMDC-140909] | -44.96% |
| Cc1cc(CNCCCCCNCc2cccc([N+](=O)[O-])c2)ccc1O [TCMDC-140410] | 42.39% |
| Oc1cccc(-c2nc(-c3cccc(I)c3)c(-c3ccc(-c4nc(-c5cccc(O)c5)[nH]c4-c4cccc(I)c4)cc3)[nH]2)c1 [TCMDC-125665] | 42.71% |
| CC(=O)Nc1nc(C(=O)Nc2cccc(-c3ccc(-c4nc5c(C)cccc5[nH]4)cc3)c2)cs1 [TCMDC-137123] | 80.9% |
| CCCC(C)NC[C@@H](O)[C@H](Cc1ccccc1)NC(=O)c1cc(C2CCCC2)cc(N2CCCCS2(=O)=O)c1 (stereo partly drawn) [TCMDC-135216] | 60.63% |
| O=C(NCCc1ccccc1)N(Cc1ccccc1-c1cccc(CNC2CCCC2)c1)C1CCN(Cc2ccccc2)CC1 [TCMDC-140612] | 64.34% |
| COc1ccc(CNc2cc(C)nc3sc4c(c23)CCC2(C4)OCCO2)cc1 [TCMDC-138981] | -1.212% |
| CN(CC(=O)Nc1ccc(F)c(F)c1F)c1ncnc2sc(-c3ccccc3)cc12 [TCMDC-124491] | 23.36% |
| O=C(C(=O)c1ccc(Nc2ccnc3cc(-c4ccccn4)ccc23)cc1)c1ccccc1 [TCMDC-138204] | -8.545% |
| CCCCCCN1CCC(NCc2cccc3ccccc23)CC1 [TCMDC-141665] | -97.34% |
| CCNC(=O)Nc1ccc(-c2cccc(-c3nc4c(C)cccc4[nH]3)c2)cc1 [TCMDC-133171] | -9.855% |
| O=C(Nc1ccc(OC2CCN(CC3CC3)CC2)c(Cl)c1)c1ccc2ncccc2c1 [TCMDC-134273] | 41.88% |
| O=C(Nc1ccc(F)cc1)c1nc2ccccc2nc1Cl [TCMDC-124769] | 24.46% |
| Cc1cc(NC(=O)Nc2ccc(Oc3ccccc3)cc2)c2ccccc2n1 [TCMDC-134657] | -9.366% |
| CC(CN(C)C)C(=O)Nc1cccc(-c2cccc(-c3nc4ccccc4[nH]3)c2)c1 (stereo not drawn) [TCMDC-137101] | 94.09% |

| Compound | % Inhibition |
| --- | --- |
| COc1ccccc1CCN(C)CCN1CCC(NC(=O)c2ccc(-c3ccc(C(F)(F)F)cc3)cc2)CC1 [TCMDC-138797] | 43.57% |
| N#Cc1ccc(N(CCOC(=O)c2ccc(Br)s2)Cc2ccccc2C(F)(F)F)cc1C(F)(F)F [TCMDC-135739] | 59.47% |
| c1cncc(CCNCc2ccc(-c3ccc(CNC4Cc5ccccc5C4)cc3)cc2)c1 [TCMDC-141458] | 22.23% |
| Nc1ccc2c(N)c3ccccc3nc2c1 [TCMDC-132034] | 26.54% |
| O=C(/C=C/c1ccc(Cl)c(Cl)c1)NCCCCCN1CCCC(C(=O)Nc2ccc(F)c(Cl)c2)C1 (stereo not drawn) [TCMDC-136114] | -6.866% |
| O=C(CN1CCN(S(=O)(=O)C=Cc2ccccc2)CC1)Nc1cc(C(F)(F)F)ccc1Cl [TCMDC-124538] | -9.823% |
| COc1ccc(-c2cc3nc4c(c(NCCCn5ccnc5)n3n2)CCCC4)cc1 [TCMDC-124389] | -21.29% |
| O=C(N1CCN(c2ccnc3cc4c(cc23)N(Cc2ccccc2)CC4)CC1)C(F)(F)F [TCMDC-140138] | 5.48% |
| N=c1n(Cc2ccccc2)c2ccccc2n1CC(O)c1ccc(Cl)c(Cl)c1 (stereo not drawn) [TCMDC-124061] | 50.12% |
| Cc1cccc2[nH]c(-c3ccc(-c4ccc(CNCCN5CCNCC5)cc4)s3)nc12 [TCMDC-132870] | 77.87% |
| COc1ccc(NC(=O)c2ccc(-c3nc(-c4ccccc4)cs3)cc2)cc1N1CCN(C)CC1 [TCMDC-138980] | -14.93% |
| OC(CNCc1cccc(Oc2ccc(Cl)cc2)c1)c1cccc(C(F)(F)F)c1 (stereo not drawn) [TCMDC-140301] | -22.32% |
| O=C(Nc1ccc(Cn2ncc(N3CCCNCC3)c(Cl)c2=O)cc1)Nc1ccc(F)cc1[N+](=O)[O-] [TCMDC-141926] | -31.19% |
| Cc1csc(-c2nonc2NC(=O)COc2ccccc2C(C)C)n1 [TCMDC-125014] | -9.384% |
| Cc1cc(-c2ccc3c(c2)CCN(CCCOc2ccc4c(c2)CCN4C(=O)/C=C/c2ccccc2Cl)CC3)no1 [TCMDC-141470] | 81.48% |
| CCOC(=O)c1cc(C(=O)NCCCCN2CCC(c3cn(C)c4ccccc34)CC2)ccc1-c1ccc(C(F)(F)F)cc1 [TCMDC-138751] | 1.206% |
| CNC(=O)c1[nH]c(-c2ccccc2)nc1NC(C)=O [TCMDC-131315] | -0.1444% |
| COc1cc(NCCCNCc2cn(Cc3cc(Br)cc(Br)c3)c3ccccc23)nc2ccccc12 [TCMDC-140677] | 108.1% |
| CCc1ccc(N2C(N)=NC(N)=NC2(C)C)cc1 [TCMDC-137714] | 18.99% |
| Cc1cccc2[nH]c(-c3cccc(-c4cccc(NC(=O)Nc5ccc(Cl)cc5)c4)c3)nc12 [TCMDC-133179] | -25.81% |
| CS(=O)(=O)CCNCc1cccc(-c2cc3nccc(Nc4ccc(Oc5ccccc5)cc4)c3cc2Cl)c1 [TCMDC-138462] | -8.797% |
| COc1ccc(CCC(C)(C)NCC(O)c2cccc(C(F)(F)F)c2)cc1 (stereo not drawn) [TCMDC-131504] | -35.85% |
| COc1ccc(O)c(Cc2cnc3nc(N)nc(N)c3c2C)c1 [TCMDC-137998] | -28.9% |
